High-throughput results as filed in PubChem BioAssay.
CYP2C9 inh: human CYP2C9 inhibition. P11712. CYP2C9 Supersomes, luciferin-H conversion, luminescence. inhibition, % at 5 µM. hit rate 20% among 96,000;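 active means blocking of liver enzyme CYP2C9 beyond about 50% at 5 µM, limit read from the data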
Target sequence (P11712 whole entry, looked up): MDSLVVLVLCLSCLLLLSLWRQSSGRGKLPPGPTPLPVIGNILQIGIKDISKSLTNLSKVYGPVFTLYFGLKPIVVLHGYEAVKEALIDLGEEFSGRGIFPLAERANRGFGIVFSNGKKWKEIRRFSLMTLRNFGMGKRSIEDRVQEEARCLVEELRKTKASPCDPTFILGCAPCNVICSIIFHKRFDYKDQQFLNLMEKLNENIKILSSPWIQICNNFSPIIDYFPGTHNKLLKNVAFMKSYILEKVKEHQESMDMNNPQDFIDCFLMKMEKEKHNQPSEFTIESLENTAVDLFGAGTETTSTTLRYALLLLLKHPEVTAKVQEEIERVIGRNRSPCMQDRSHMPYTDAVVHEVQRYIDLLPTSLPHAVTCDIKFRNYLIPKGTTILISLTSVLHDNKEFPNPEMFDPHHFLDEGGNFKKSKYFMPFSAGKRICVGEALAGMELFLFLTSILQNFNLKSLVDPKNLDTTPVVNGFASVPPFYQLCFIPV
CYP2C9 act: increases human cytochrome P450 2C9 activity | P11712 | recombinant CYP2C9, luciferin-H conversion, luminescence; stronger effect = higher value; factor 1 = untreated enzyme, 0 = blocked | activation factor at 5 µM | hit rate 1.4% among 96,000 | AID 1024;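 active means activation factor of 2 or more for CYP2C9 at a 5 µM dose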
DAT uptake mod: human DAT dopamine uptake with cocaine, either direction; LLC-PK1 hDAT cells, [14C]-dopamine uptake with cocaine IC80; actives deviate in either direction; hit rate 1.3% among 110,000; B-score at 10 µM; Q01959;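 active means Z score or B-score, a plate-position-corrected score, falls beyond the plate's 99.7% confidence bounds, in either direction; inactive means both scores lie inside the 99.7% bounds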
CYP2C19 act: activators of human cytochrome P450 2C19 | P33261 | recombinant CYP2C19, luciferin-H EGE luminescence; stronger effect = higher value; 0 = fully inhibited enzyme, 1 = untreated enzyme | activation factor at 5 µM | 96,000 tested, under 10 active;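 active means activation factor of at least 2 at 5 µM in the primary screen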
CYP2C19 inh: human CYP2C19 inhibition | CYP2C19 Supersomes, luciferin-H EGE luminescence, 30 min | inhibition, % at 5 µM | hit rate 21% among 96,000 | AID 778;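 active means CYP2C19 inhibition above a set limit at 5 µM in the primary screen, cut at about 50% in these data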
D1 mod: allosteric modulators of human D1 dopamine receptor | P21728 | HEK293 D1, CRE-luciferase, dopamine EC30 potentiation; actives deviate in either direction | B-score at 10 µM | hit rate 5.9% among 58,000;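 active means luminescence count or its row- and column-corrected plate score outside the 99.7% band of the plate's sample wells, on either side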
Large screens that a line does not name were inactive. Shown are actives, neighbours in structure and some others; about 28% of the full set was active somewhere.

CCOC(=O)C1CN(S(=O)(=O)c2ccc(OC)cc2)c2cc(S(=O)(=O)CC)ccc2O1 (stereo not given)	CYP2C9 inh 58, DAT uptake mod -7.9, CYP2C19 inh 50 (no result: D1 mod)
COc1ccccc1CC(=O)Nc1ccc(OC)c(OC)c1	none
Cn1c(CC(=O)Nc2ccc(Cl)c(Cl)c2)nnc1SCC(=O)Nc1nccs1	none (no result: D1 mod)
CCOC(=O)c1sc(NC(=O)CSc2nnnn2-c2ccc(C)cc2)c(C(=O)OCC)c1C	CYP2C9 inh 80.1
O=C(CSc1nc2cc(Cl)ccc2o1)N1CCOCC1	none
COc1ccc(Cl)cc1C(=O)Nc1ccccc1N1CCN(C(=O)C(C)C)CC1	CYP2C9 inh 68, CYP2C19 inh 68
Cc1c(C(=O)N2CCN(c3ccccc3)CC2)sc2ncnc(N3CCC(C)CC3)c12	CYP2C19 inh 61 (no result: DAT uptake mod, D1 mod)
CCOC(=O)N1CCN(C(=O)c2ccc3c(c2)sc2nc(-c4ccccc4)cn23)CC1	CYP2C9 inh 57 (no result: D1 mod)
Cc1ccc(NC(=O)CN(C)S(=O)(=O)c2cccs2)cc1F	CYP2C19 inh 69
O=C(NNS(=O)(=O)c1ccc(Cl)cc1)NC1CCCCC1	none (no result: D1 mod)
Cn1c(CN2CCOCC2)nnc1SCC(=O)NC1CCCCC1	none (no result: CYP2C9 inh, CYP2C9 act, CYP2C19 act, CYP2C19 inh, D1 mod)
CCCc1nc(N2CCOCC2)c2sc(=S)n(-c3ccccc3)c2n1	none (no result: D1 mod)
CN(CC(CC(=O)Nc1nncs1)c1ccccc1)S(=O)(=O)c1ccccc1 (stereo not given)	CYP2C9 inh 54.1, CYP2C19 inh 89.8
CCN(CC)S(=O)(=O)c1ccc(NC(=O)COC(=O)c2ccc(-n3nc(C)cc3C)cc2)cc1	CYP2C9 inh 71, CYP2C19 inh 85 (no result: D1 mod)
O=C(COC(=O)C1=COCCO1)Nc1ccc(Oc2ccccc2)cc1	CYP2C9 inh 90, CYP2C19 inh 82 (no result: D1 mod)
COc1ccccc1C(=O)O/N=C1/CCCc2c1ccc(OC)c2[N+](=O)[O-]	CYP2C9 inh 50.6, CYP2C19 inh 85.4 (no result: D1 mod)
CN(C)c1nc(SCc2ccc(Cl)cc2)nc2c1CCCC2	CYP2C9 inh 86, CYP2C19 inh 69 (no result: D1 mod)
CCOc1ccccc1N(CC(=O)OC)S(C)(=O)=O	none
Fc1ccc(-c2cnc[nH]2)cc1	CYP2C9 inh 76, CYP2C19 inh 55
Cc1onc(C(=O)N2CCN(Cc3ccccc3)CC2)c1[N+](=O)[O-]	none (no result: CYP2C9 inh, CYP2C9 act, CYP2C19 act, CYP2C19 inh, D1 mod)
CCc1nc2ccccc2c(NC(=O)CN2CCC(C)CC2)c1C	none
O=C(CCCCCN1C(=O)c2ccccc2C1=O)Nc1ccc2c(c1)OCCO2	CYP2C9 inh 75.9, CYP2C19 inh 71.2 (no result: D1 mod)
Cc1oc(C(C)(C)C)cc1C(=O)Nc1cccc(C(=O)O)c1	CYP2C9 inh 60.2 (no result: D1 mod)
COc1cc(OC)cc(C(=O)NC2CC3CCC(C2)N3Cc2ccco2)c1 (stereo not given)	none
CCn1c(=O)c(C(=O)CN(C)Cc2cccc(OC)c2OC)c(N)n(Cc2ccccc2)c1=O	CYP2C19 inh 67 (no result: D1 mod)
Cc1ccc2[nH]c(=O)c(CN(Cc3ccc4c(c3)OCO4)Cc3nnnn3Cc3ccco3)cc2c1	CYP2C9 inh 98.7, CYP2C19 inh 99.1
Nc1c(NC2CCCCC2)c2ccccc2oc1=O	none (no result: D1 mod)
CCC(C)[C@H](N)c1cn([C@@H](Cc2ccc(O)cc2)C(=O)N2CCNCC2)nn1 (stereo not given in full)	none (no result: CYP2C9 inh, CYP2C9 act, CYP2C19 act, CYP2C19 inh, D1 mod)
COC(=O)Cn1c(=O)c2c(nc3n2CC(C)CN3c2ccc(C)c(C)c2)n(C)c1=O (stereo not given)	none (no result: CYP2C9 inh, CYP2C9 act, CYP2C19 act, CYP2C19 inh)
O=C(CC1Nc2ccccc2NC1=O)c1ccccc1 (stereo not given)	none
CCOc1nc(N2CCCCC2)nc(-n2cc(-c3ccccc3)nn2)n1	none (no result: D1 mod)
CCN1CCN(Cc2ccc(NC(=O)Nc3cccs3)cc2)CC1	none
CCOC(=O)C1=C(Nc2ccc(Br)cc2)CC(C)(O)C(C(=O)OCC)C1c1ccccc1 (stereo not given)	none (no result: D1 mod)
CC(=O)c1cccc(NC(=O)Cc2cccs2)c1	none
CCN(CCCNC(=O)CCc1nc(-c2ccc(OC)cc2)no1)c1cccc(C)c1	CYP2C9 inh 87.2, CYP2C19 inh 93.3
O=C(Nc1nc2ccc(S(=O)(=O)N3CCCC3)cc2s1)c1cccs1	none
CCOc1ccc(N/C=C/C(=O)c2ccc3ccccc3c2)c([N+](=O)[O-])c1	CYP2C9 act 2.1 (no result: D1 mod)
Cc1onc(-c2ccccc2)c1C(=O)Nc1ccccc1N1CCOCC1	CYP2C9 inh 81.2, CYP2C19 inh 98.7
O=C(OCC1COc2ccccc2O1)c1ccccc1F (stereo not given)	none
COc1ccccc1N1CCN(C(CNS(=O)(=O)c2ccc(C)cc2)c2cccnc2)CC1 (stereo not given)	CYP2C19 inh 57.9
CCc1cccc2c(=O)c(C(=O)NCCN3CCOCC3)c[nH]c12	none
O=C(Nc1cc(Cl)ccc1O)c1snnc1-c1ccccc1	CYP2C9 inh 83, CYP2C19 inh 52 (no result: D1 mod)
CCOC(=O)CC(C#N)c1cn(C)c2ccccc12 (stereo not given)	CYP2C9 act 3.5, CYP2C19 inh 88
CCOC(=O)c1cc2sc(C)cc2n1CC(=O)Nc1cccc(C)c1C	none (no result: CYP2C9 inh, CYP2C9 act, CYP2C19 act, CYP2C19 inh)
Cc1c(C(=O)N2CCOCC2)sc2ncnc(N3CCc4ccccc4C3)c12	CYP2C9 inh 65
Cn1ccnc1SCC(=O)Nc1ccc2ccccc2c1	CYP2C19 inh 93, D1 mod -6.6
Cc1cc(Nc2ccc3ccccc3c2)n2ncnc2n1	none (no result: D1 mod)
CCCCN(C)CCCNC(=O)CC1Oc2ccccc2NC1=O (stereo not given)	none
Clc1ccc2c(NCc3ccccn3)ncnc2c1	CYP2C19 inh 62 (no result: D1 mod)
COc1ccc(-c2nc(-c3ccccc3)[nH]c(=O)c2C#N)cc1	CYP2C9 inh 65 (no result: D1 mod)
C=CCNC(=O)c1ccccc1NC(=O)c1ccc(Cl)c(S(=O)(=O)Nc2cc(C)ccc2C)c1	none (no result: D1 mod)
COc1cccc(-c2noc(Cn3nc(C)c([N+](=O)[O-])c3C)n2)c1	CYP2C19 inh 56 (no result: D1 mod)
COc1ccc2nc(NC(=O)CNS(=O)(=O)c3cccs3)sc2c1	CYP2C19 inh 63.6 (no result: D1 mod)
O=C(NCCc1ccccc1)NC1CCCCC1	CYP2C19 inh 59.4, D1 mod -2.46
CCOc1ccccc1-n1c(N)c(C(N)=O)sc1=S	none (no result: D1 mod)
CCc1nnc(NC(=O)CSc2nnc(-c3ccoc3C)n2-c2ccccc2)s1	CYP2C9 inh 82.8, CYP2C19 inh 93.7
CCOC(=O)c1[nH]c2ccc(OC)cc2c1NC(=O)OC	none
CC(C)OC(=O)CSc1nnc(-c2ccc(Cl)cc2Cl)n1N	CYP2C9 inh 59.1, CYP2C19 inh 65.0
CC(C)(C)C1CCc2c(sc(NC(=O)c3cccs3)c2C(=O)N2CCCCC2)C1 (stereo not given)	none (no result: D1 mod)
